Assay results reported in PubChem BioAssay AID602262 (National Center for Advancing Translational Sciences (NCATS), 2012).
Values without a mark were called inactive. Calls follow the shape of the dose curve; as a rule, active = well fitted curve in the direction sought with a large enough effect; inactive = no such curve, though single readings can be large or run the other way.

Experiment: qHTS Assay for Agonists of the Relaxin Receptor RXFP1: V1B SAR
Conditions: HEK293 V1B cells, cAMP TR-FRET, 30 min; series mostly up to 78.1 µM; activation: at the top concentration
Text: The relaxin hormone is involved in the variety of biological functions in normal tissues and diseases. The role of relaxin is well-established in female reproduction and parturition, mammary gland and endometrial development, maintenance of myometrial quiescence during pregnancy. Relaxin signaling through its G protein-coupled receptor (GPCR) RXFP1 results in ECM remodeling through regulation of collagen deposition, cell invasiveness, proliferation and overall tissue homeostasis. […] Recombinant human relaxin (rhRlx) is currently being tested in clinical trials as a protective agent in congestive heart failure, in treating severe preeclampsia, and as an anti-fibrotic agent in systemic sclerosis. Upon relaxin binding RXFP1 activation leads to the activation of adenylate cyclase (AC) via Gs. cAMP will activate PKA, which phosphorylates many signaling proteins. Thus, detection of cAMP increase is an easy and reliable indication of relaxin receptor activation. To screen for agonists of the relaxin receptor, a HEK293T cell line stably transfected with RXFP1 was used. RXFP1 activation was assayed by changes in cAMP levels as detected with a time-resolved fluorescence energy transfer (TR-FRET) cAMP detection kit. This assay measures activation of a cell expressing V1B, another GPCR targeted by relaxin, to determine the selectivity of compounds for RXFP1. NIH Chemical Genomics Center [NCGC] NIH Molecular Libraries Probe Production Centers Network [MLPCN] MLPCN Grant: R03 MH085705-01A1 Assay Submitter (PI): Alexander Agoulnik
This is a cell-based assay for cAMP second messenger response to screen for agonists of the RXFP2 receptor. The assay was conducted in the presence of a PDE4 inhibitor (Ro 20174). The cells were lysed and the cAMP levels were measured with a TR-FRET cAMP kit. Presence of cAMP in the cell lysate disrupts binding between the cryptate-labeled anti-cAMP and d2-labeled cAMP pair, leading to a decrease in the TR-FRET signal. Data were normalized to the controls for basal activity (buffer only) and 100% activity (29 nM porcine relaxin). The EC50 values were determined from concentration-response data modeled with the standard Hill equation 1536-well assay protocol for the HEK293 V1B cAMP assay: (1) Add 3 ul HEK293 RXFP2 cell culture. 2000 cells/well in DMEM/F12, 10% FBS, 1x Pen/Strep (dispensed offline with MultiDrop Combi). (2) Incubate 16-24 hr at 37C, 5% CO2. (3) Add 1 ul 400uM Ro20174 in DPBS, 0.05% BSA, 0.005% Tween 20. (3) Add 23 nl compounds in DMSO solution. Final concentration was 0.5 - 58 uM. (4) Incubate 30 min at 37C, 5% CO2. (5) Add 1 ul cAMP-d2 in lysis buffer (HTRF cAMP HiRange kit, CisBio). (6) Add 1 ul anti-cAMP antibody-cryptate in lysis buffer (HTRF cAMP HiRange kit, CisBio). (7) Incubate 30 min at room temperature. (6) Detect the assay plate in a ViewLux plate reader (PerkinElmer) with Ex=320 nm, Em1=615 nm and Em2=665 nm. Keywords: relaxin, RXFP1, RXFP2, G-protein coupled receptor, cAMP, agonist, high throughput screening, MLSMR, MLSCN, NIH Roadmap, qHTS and NCGC

Row | SMILES | activation [%]
1 | O=C(Cc1ccccc1)Nc1ccccc1C(=O)Nc1cccc(C(F)(F)F)c1 | -1.24
2 | O=C(Nc1cccc(C(F)(F)F)c1)c1ccccc1NC(=O)C1CCCCCC1 | 3.2
3 | O=C(Nc1ccccc1C(=O)Nc1cccc(C(F)(F)F)c1)c1ccccc1 | 66.3
4 | O=C(Nc1ccccc1C(=O)Nc1cccc(C(F)(F)F)c1)c1ccccc1Cl | 3.73
5 | COc1ccccc1C(=O)N(C)c1ccccc1C(=O)N(C)c1cccc(C(F)(F)F)c1 | -1.13
6 | O=C(Nc1cccc(S(=O)(=O)C(F)(F)F)c1)c1ccccc1NC(=O)C1CCCCC1 | -2.51
7 | CC(C)Oc1ccccc1C(=O)Nc1ccccc1C(=O)Nc1cccc(C(F)(F)F)c1 | -5.45
8 | Cc1ccccc1NC(=O)c1ccccc1NC(=O)C1CCCCC1 | -4.45
9 | COc1ccccc1C(=O)Nc1ccccc1C(=O)Nc1cccc(C(F)(F)F)c1 | -4.34
10 | CCOc1ccccc1C(=O)Nc1cccnc1C(=O)Nc1cccc(S(=O)(=O)C(F)(F)F)c1 | -5.24
11 | CCCCOc1ccccc1C(=O)Nc1ccccc1C(=O)Nc1cccc(S(=O)(=O)C(F)(F)F)c1 | -0.668
12 | O=C(Nc1cccc(C(F)(F)F)c1)c1ccccc1NC(=O)C1CCCCC1 | 1.32
13 | COc1ccccc1Nc1ccccc1C(=O)Nc1cccc(C(F)(F)F)c1 | -2.38
14 | CCOc1ccccc1C(=O)Nc1ccncc1C(=O)Nc1cccc(S(=O)(=O)C(F)(F)F)c1 | 4.28
15 | O=C(Nc1cccc(-c2ccccc2C(F)(F)F)c1)c1ccccc1NC(=O)C1CCCCC1 | 3.89
16 | COc1ccccc1C(=O)Nc1ccccc1C(=O)Nc1cccc(SC(F)(F)F)c1 | -3.98
17 | CN(C)CCOc1ccccc1C(=O)Nc1ccccc1C(=O)Nc1cccc(C(F)(F)F)c1 | 1.12
18 | COc1cccc(C(=O)Nc2ccccc2C(=O)Nc2cccc(C(F)(F)F)c2)c1 | 1.57
19 | CCCCC(=O)Nc1ccccc1C(=O)Nc1cccc(C(F)(F)F)c1 | -2.71
20 | COc1ccc(C(=O)Nc2ccccc2C(=O)Nc2cccc(C(F)(F)F)c2)cc1 | 3.66
21 | COc1cccc(NC(=O)c2ccccc2NC(=O)C2CCCCC2)c1 | -6.38
22 | CCOc1ccccc1C(=O)Nc1ccccc1CNc1cccc(S(=O)(=O)C(F)(F)F)c1 | 2.87
23 | CCOc1ccccc1C(=O)Nc1cnccc1C(=O)Nc1cccc(S(=O)(=O)C(F)(F)F)c1 | 2.84
24 | COc1ccccc1C(=O)Nc1ccccc1C(=O)Nc1cccc(S(=O)(=O)C(F)(F)F)c1 | -2.19
25 | O=C(Nc1cccc(S(=O)(=O)C(F)(F)F)c1)c1ccccc1NC(=O)c1ccccc1OCC(F)(F)F | 1.49
26 | CCOc1ccccc1C(=O)NCCC(=O)Nc1cccc(S(=O)(=O)C(F)(F)F)c1 | 3.4
